A selection: hits, their analogues and other compounds. The true share with any hit is near 18%.
TDP1 cell CPT: growth inhibition of DT40 Tdp1-/-;hTDP1 cells with camptothecin (screen for TDP1 inhibitors). chicken DT40 Tdp1-/-;hTDP1 cells + 20 nM CPT, ATP luminescence, 48 h. Potency, µM (doses to about 46.2 µM), without a hit: at the top dose activity change, negative = growth inhibition, usual class: inhibitors. hit rate 12% among 420,000. AID 686979; further: potency means the concentration at half of the fitted maximal effect; nearly all actives have a fitted effect of over 55% in size
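Cell growth measured by CellTiter-Glo luminescence after a minimum 48 h, 37 C compound exposure with 20 nM CPT in Tdp1-knockout DT40 cells stably expressing hTDP1, seeded 400/well; qHTS titration format.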
Six1-Eya2 inh: blocks human Six1 binding to Eya2. activity change, % (no concentration beside the values). Q15475+O00167. hit rate 0.56% among 360,000. AlphaScreen GST-Six1/His-Eya2 binding, biochemical; hits give low values; in the data active means activity change below about -65%; inconclusive means mostly about -30% to -63%
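Compounds are tested against tagged Six1 and Eya2 proteins bridged by glutathione donor and nickel acceptor beads; after a one-hour incubation at 37 °C without light, AlphaScreen emission is recorded.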
CtBP-E1A inh: blocks the CtBP interaction with E1A; AlphaScreen GST-E1A/His-CtBP binding, 1536-well; hits give low values; activity change, % (concentration not given with the values); hit rate 0.49% among 340,000; AID 651724; in the data active means activity change below about -65%; inconclusive means mostly about -30% to -63%
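Protein mix (5X: 125 nM each GST-E1A, His-CtBP) was incubated with pinned compound 2 h at 37 deg C in dark, in 50 mM Tris pH 8.0 buffer with 300 mM NaCl. Glutathione donor and nickel acceptor beads followed; AlphaScreen signal read after 1 h.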
IL1B secr inh: inflammasome signaling inhibition, IL-1 beta readout; THP-1 LPS/ATP IL-1B secretion, AlphaLISA, 16 h; hits give low values; activity change, % at 57.5 µM; hit rate 4.7% among 360,000; in the data active means activity change below about -50%; inconclusive means mostly about -30% to -49%
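THP-1 cells pretreated 1 hr with compounds (up to 57.5 uM final), then stimulated with LPS (250 ng/mL final) plus ATP (1.25 mM final); secreted IL-1B measured by AlphaLISA after 16 hr, decreased signal indicating inhibition.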
TDP1 cell noCPT: qHTS for Inhibitors of human tyrosyl-DNA phosphodiesterase 1 (TDP1): qHTS in cells in absence of CPT; AID 686978, 2013; Potency, µM (top dose mostly 46.2 µM), without a hit: at the top dose activity change, negative = growth inhibition, actives largely listed as inhibitors; hit rate 15% among 420,000; DT40 Tdp1-/- hTDP1 cells, no CPT, ATP luminescence, 48 h; further: potency means the concentration at half of the fitted maximal effect; nearly all actives have a fitted effect of over 55% in size
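Seeded 400 DT40-hTDP1 cells/well (vehicle DMSO, no 20 nM CPT); pinned compounds; ≥48 hr at 37 °C; CellTiter-Glo luminescence as viability measure.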
TDP1 inh: blocks human tyrosyl-DNA phosphodiesterase 1; Q9NUW8; recombinant TDP1, AlphaScreen DNA substrate cleavage; Potency, µM (titrated, usually from 130 µM), for inactives: top-dose activity change, negative = inhibition, usual class: inhibitors; hit rate 0.28% among 350,000; AID 485290; further: potency means the concentration at half of the fitted maximal effect; nearly all actives have a fitted effect of over 40% in size
Target sequence (Q9NUW8 whole entry, looked up): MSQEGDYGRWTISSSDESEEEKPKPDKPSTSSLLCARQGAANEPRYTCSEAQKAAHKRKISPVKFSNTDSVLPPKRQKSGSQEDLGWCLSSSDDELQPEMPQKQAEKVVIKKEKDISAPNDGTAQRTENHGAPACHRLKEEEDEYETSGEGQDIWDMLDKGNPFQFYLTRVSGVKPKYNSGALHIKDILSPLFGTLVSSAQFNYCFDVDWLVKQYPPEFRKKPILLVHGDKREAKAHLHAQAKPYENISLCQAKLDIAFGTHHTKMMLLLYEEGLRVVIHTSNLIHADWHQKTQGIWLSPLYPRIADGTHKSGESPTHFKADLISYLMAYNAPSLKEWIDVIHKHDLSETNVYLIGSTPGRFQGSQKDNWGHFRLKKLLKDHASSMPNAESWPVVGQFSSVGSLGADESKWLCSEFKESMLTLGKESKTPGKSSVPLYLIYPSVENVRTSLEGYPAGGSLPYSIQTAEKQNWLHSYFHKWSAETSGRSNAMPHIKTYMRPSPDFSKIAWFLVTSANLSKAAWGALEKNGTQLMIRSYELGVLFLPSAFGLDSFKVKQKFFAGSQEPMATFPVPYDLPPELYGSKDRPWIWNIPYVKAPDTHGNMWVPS
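E. coli-derived human Tdp1, 1 nM final. Cpd preinc 15 min RT; substrate 15 nM final, 5 min RT; AS bead mix 10 ug/ml final, 10 min RT. Signal loss = tyrosine-FITC cleavage. No-enzyme wells = max signal.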
* hit, by the source's call; u = inconclusive; x = not tested or not shown; ! = not active in a repeat; [ ] = dose if it differs, or a comment. Unless noted, the call rests on the fitted dose curve; in most records, active means well fitted curve in the direction sought with a large enough effect; inconclusive means small, poorly fitted or top-dose-only effect, or another doubt; inactive means no such curve, though single readings can be large; an effect the other way counts as inactive or inconclusive. On the % scale 0 is the no-effect control and ±100 the full control effect.

SMILES	TDP1 cell CPT	Six1-Eya2 inh	CtBP-E1A inh	IL1B secr inh	TDP1 cell noCPT	TDP1 inh
CC(=O)NC(Cc1ccc(C)cc1)C(=O)NC1CCN(C(=O)c2cnccn2)CC1 (stereo not drawn)	-5%	1	4	-3	-1%	-2%
O=C(c1cccc(S(=O)(=O)N2CCN(c3ccc(F)cc3)CC2)c1)N1CCCC(C(F)(F)F)C1 (stereo not drawn)	3.3µM*	-14	-6	-17	4.1µM*	x
COc1ccc(S(=O)(=O)N2CCCCC2)cc1NC(=O)CCc1cc(OC)c(OC)c(OC)c1	-23%	-8	x	-25	u	x
CC(C)NC(=O)N1CCCN(c2nc3ccc(Cl)cc3s2)CC1	u	-1	-25	u	u	5%
O=C(CCc1nc2ccccc2c(=O)[nH]1)N1CCN(S(=O)(=O)c2ccccc2Br)CC1	21µM*	-14	-3	-20	u	x
COc1ccc(C(=O)CC(=O)C(=O)Nc2ccccc2OC)cc1	u	-9	-6	33	u	x
CCn1c(O)c(C=NCc2cccs2)c(=O)n(CC)c1=S	0%	-2	0	15	-28%	-2%
CC(C)OCCCNC(=O)c1c(N)n(/N=C/c2cccs2)c2nc3ccccc3nc12	u	6	12	-29	u	4%
CCCCNC(=S)N=Nc1c(O)n(Cc2ccccc2)c2ccccc12	16µM*	u	-25	-27	2.6µM*	11%
CC(C)CCN1C(=O)CCC1(C)C(=O)NC1CCCCCC1 (stereo not drawn)	-24%	2	5	36	-6%	0%
COc1ccc(Nc2ccc(S(=O)(=O)N3CCCCC3)cc2[N+](=O)[O-])cc1OC	u	u	u	0	21µM*	11%
CCCCN(C(=O)C1=COCCO1)c1c(N)n(CCCC)c(=O)[nH]c1=O	4%	13	-1	-1	1%	x
CC(NC(=O)/C=C/c1cnc2ccccc2n1)C12CC3CC(CC(C3)C1)C2 (stereo not drawn)	u	-23	-23	-13	18µM*	0%
CCOC(=O)Cn1c(=O)oc2cc(S(=O)(=O)N(C)Cc3ccccc3)ccc21	-13%	4	2	32	-4%	2%
COc1ccccc1Nc1ncnc2c1cnn2-c1cccc(C)c1	u	1	-2	-7	u	-2%
CN1CCN(c2ccc(Cl)cc2NC(=O)C2COc3ccccc3O2)CC1 (stereo not drawn)	u	-10	-12	-4	29µM*	-6%
C=CCC(=O)N1CCC(n2nccc2NC(=O)CCOc2ccccc2)CC1	-4%	0	7	-10	-22%	2%
CCc1cc2cc(C)cc(C)c2nc1SCC(=O)N1CCN(C(=O)c2ccco2)CC1	u	6	-2	-54*	u	4%
C/C(CC(=O)NC1CCCCC1)=N\NC(=O)Cc1ccc(-c2ccccc2)cc1	3%	2	-13	12	-17%	3%
COc1ccc(OC)c(NC(=O)CN(Cc2ccc(F)cc2)C2CCCCC2)c1	u	-28	-13	-18	16µM*	5%
COc1ccc(NC(=O)/C(Cl)=C(/Cl)S(=O)Cc2ccccc2)cn1 (stereo not drawn)	0.021µM*	u	0	-103*	0.018µM*	5%
OCC1CCN(Cc2cn(Cc3ccccc3)nc2-c2cc3ccccc3o2)CC1	u	-13	11	-56*	u	5%
C=CC[C@@H](CC(=O)N(CCO)Cc1ccccc1)C(=O)N[C@@H](C)COC(=O)[C@@H](CC=C)Cc1ccc(F)cc1	u	0	3	-3	16µM*	-2%
O=C(Nc1cc(N2CCOCC2)ncn1)c1ccc(F)cc1	-13%	-3	-2	-20	5.8µM*	5%
C=CCn1c(N)c(C(=O)Nc2cccc(C)c2)c2nc3ccccc3nc21	-24%	-16	-19	-61*	-15%	6%
SMILES	TDP1 cell CPT	Six1-Eya2 inh	CtBP-E1A inh	IL1B secr inh	TDP1 cell noCPT	TDP1 inh
O=S(=O)(NC1CC1)c1ccc(S(=O)(=O)N2CCN3CCCC3C2)cc1 (stereo not drawn)	-1%	-1	-4	9	-6%	2%
Cc1coc2c(C)c3oc(=O)c(CCC(=O)NCCc4ccccc4F)c(C)c3cc12	u	x	x	x	16µM*	-2%
COc1cc(C(=O)Nc2ccccc2C(=O)NCc2cccnc2)cc(OC)c1OC	1%	-11	-3	-58*	u	0%[0.0935 µM]
COc1ccc2c(c1)CC/C(=C\c1ccc(OC)c(Cn3cccn3)c1)C2=O	18µM*	-7	-14	-52*	26µM*	7%
COc1cccc(C2Nc3ccccc3-c3nnc(SCc4ccccc4)nc3O2)c1OC (stereo not drawn)	u	x	x	x	-46%	x
O=C(Nc1ccc(F)cc1)N1CCN(C(=O)c2nsc3ccccc23)CC1	u	x	x	x	u	3%
O=S(=O)(NCC(c1ccco1)N1CCN(c2ccccc2)CC1)c1cc(F)ccc1F (stereo not drawn)	u	x	x	x	u	12%
Cc1ccc(OCC(=O)NCC(c2ccc(Cl)cc2)N2CCCCC2)cc1 (stereo not drawn)	u	x	x	x	u	-2%
CCOC(=O)c1c(NC(=O)CSc2nnc(-c3cccnc3)o2)sc(C(C)=O)c1C	u	-9	-4	12	21µM*	4%
COc1ccc(/C=N/N=C(\N)c2nonc2N)cc1	-5%	-4	2	18	-21%	5%
CCOC(=O)c1c(C)oc2nc(C)nc(NCCCN3CCN(c4ccccc4)CC3)c12	-17%	x	x	x	-2%	0%
COc1ccc(NC(=O)COc2nsnc2N2CCCCC2)cc1	12µM*	-19	-8	-10	18µM*	2%
Cc1cc(O)c(Oc2cc(C)cc(O)c2O)c(O)c1	4.6µM*	-16	-1	12	5.2µM*	4%
Cc1cc(-n2c(C)nc3ccccc3c2=O)ccc1NC(=O)c1cccc([N+](=O)[O-])c1	16µM*	x	x	x	12µM*	5%
CCS(=O)(=O)CCSc1nc2ccccc2o1	0%	2	-4	4	-3%	-3%
O=C1C(Cc2ccccc2)Nc2ncnc(N3CCOCC3)c2N1Cc1ccccc1 (stereo not drawn)	-15%	-3	3	-4	-16%	2%
CN(C)c1ncc2ncc(=O)n(Cc3ccc(F)cc3)c2n1	10µM*	x	x	x	21µM*	x

Bioassay records as filed in PubChem BioAssay.
